Measurements reported in the supplement of paper PMC6555819.

Assays:
Test in all cases: PBM binding z-score (relative to random genomic background probes); higher = stronger binding; sequences stand for … in GC…GCGATTGACAGCGTAGAATGAAGG
[1] = system: FXR:RXRa (NR concentration 270 nM, RXRa partner concentration 90 nM)
How it was run: (§1)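 Random background probes are the reference for binding z-scores. These scores derive from regression-normalized fluorescence on custom Agilent 4×180K protein-binding microarrays incubated 1 h with ligand-free nuclear receptor dimers. Binding was detected with antibodies against each partner (one per run).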

[2] = system: LXRa:RXRa (NR concentration 270 nM, RXRa partner concentration 90 nM)
How it was run: as §1

[3] = system: LXRa homodimer (NR concentration 270 nM)
How it was run: as §1

[4] = system: LXRb:RXRa (NR concentration 270 nM, RXRa partner concentration 90 nM)
How it was run: as §1

[5] = system: LXRb homodimer (NR concentration 270 nM)
How it was run: as §1

[6] = system: PPARa:RXRa (NR concentration 270 nM, RXRa partner concentration 90 nM)
How it was run: as §1

[7] = system: PPARg:RXRa (NR concentration 180 nM, RXRa partner concentration 90 nM)
How it was run: as §1

[8] = system: PPARg:RXRa 270nM:90nM, anti-RXR (NR concentration 270 nM, RXRa partner concentration 90 nM)
How it was run: as §1

[9] = system: PPARg:RXRa 30nM:10nM, anti-RXR (NR concentration 30 nM, RXRa partner concentration 10 nM)
How it was run: as §1

[10] = system: PPARg:RXRa 90nM:30nM, anti-RXR (NR concentration 90 nM, RXRa partner concentration 30 nM)
How it was run: as §1

[11] = system: PPARg:RXRa DBDmut IVT, anti-RXR (DBD mutation: RXRa K156A/R161A, NR concentration 270 nM, RXRa partner concentration 90 nM)
How it was run: as §1

[12] = system: PPARg:RXRa IVT, anti-PPARg (NR concentration 270 nM, RXRa partner concentration 90 nM)
How it was run: as §1

[13] = system: PPARg DBDmut:RXRa IVT, anti-PPARg (DBD mutation: PPARg1 K132A/R137A, NR concentration 270 nM, RXRa partner concentration 90 nM)
How it was run: as §1

[14] = system: PPARg DBDmut IVT, anti-PPARg (DBD mutation: PPARg1 K132A/R137A, NR concentration 270 nM)
How it was run: as §1

[15] = system: PPARg homodimer (NR concentration 180 nM)
How it was run: as §1

[16] = system: PXR:RXRa (NR concentration 270 nM, RXRa partner concentration 90 nM)
How it was run: as §1

[17] = system: PXR homodimer (NR concentration 270 nM)
How it was run: as §1

[18] = system: RARa:RXR (NR concentration 270 nM, RXRa partner concentration 90 nM)
How it was run: as §1

[19] = system: RARa homodimer (NR concentration 270 nM)
How it was run: as §1

[20] = system: RARb:RXRa (NR concentration 270 nM, RXRa partner concentration 90 nM)
How it was run: as §1

Sequence	PBM binding z-score [1]	PBM binding z-score [2]	PBM binding z-score [3]	PBM binding z-score [4]	PBM binding z-score [5]	PBM binding z-score [6]	PBM binding z-score [7]	PBM binding z-score [8]	PBM binding z-score [9]	PBM binding z-score [10]	PBM binding z-score [11]	PBM binding z-score [12]	PBM binding z-score [13]	PBM binding z-score [14]	PBM binding z-score [15]	PBM binding z-score [16]	PBM binding z-score [17]	PBM binding z-score [18]	PBM binding z-score [19]	PBM binding z-score [20]
CCTAGCAGGCCAATCTGGGTCACGCAAGGCTTGA	1.04	1.43	-0.342	0.849	-1.08	3.34	3.18	3.08	0.775	2.35	4.65	5.54	0.23	-0.484	0.454	1.48	-0.572	2.17	-0.583	1.92
TGTCAAAGTTCAAAGGTAACGAAAGTATCCACAC	7.51	6.49	4.27	5.02	1.67	6.08	9.12	7.76	6.04	7.45	0.62	4.53	1.27	1.66	3.32	5.76	3.79	6.83	1.29	5.22
GCAGACAGGTGAAACGCTGGTAACTCAGGGTGGC	-0.319	0.0267	-0.492	-0.149	-1.44	0.737	0.389	0.0806	-0.77	-0.171	0.871	0.415	-0.505	-0.62	-1.22	-0.38	-0.927	0.0217	-0.662	0.668
CAAACTAGGTCACCGGCAGGTCAAAGTCCGCATG	5.82	5.46	3.97	4.21	0.888	5.7	9.54	7.62	5.44	7.61	8.64	8.72	2.38	0.783	4.83	5.26	0.922	6.42	1.55	4.93
ATATGTAGGTTAGCTGGGGTCATGCAGACTAGGC	4.32	5.63	1.92	4.51	0.764	5.44	6.19	5.5	3.22	5.13	6.73	6.58	3.11	1.46	3.23	6.14	2.18	5.87	1.4	3.44
CGTCCAAGGTCAGCAGGTCAGTGCAAGCGACGTG	5.87	3.79	0.73	2.8	-0.131	4.86	4.09	4.53	1.16	2.98	3.15	3.71	-0.109	-0.869	3.88	3.68	0.651	4.87	0.357	5.27
ACTCGGAGGACAATGGTCAGAGCTACGCCAGTGA	-0.187	-0.512	-0.435	-0.708	-0.881	-0.704	0.723	0.466	-0.281	-0.00366	-0.21	-0.421	-1.67	-0.609	-0.576	-0.593	-0.561	-0.488	-0.119	1.23
TCTAGCGGGCCAGAGGGTCACTCAAGAGGTACGG	0.839	0.883	-0.748	1.08	-1.43	2.37	1.3	2.42	1.68	2.48	0.727	0.801	-0.857	-1.59	-0.0821	1.64	-0.599	2.17	-0.431	2.2
TAGCCTAGGTCATTCAGAGGCCAGTATAGAAAGC	4.56	3.63	0.829	2.82	0.598	3.63	2.34	2.29	0.542	1.47	1.43	2.85	0.547	0.364	2	2.58	-0.166	3.25	-0.206	4.09
CATACAGGGTCAGCTAAGCCAGAGTAGGGACGGC	4.23	2.89	0.0357	2.17	0.175	4.39	3.57	2.87	0.539	1.9	1.39	2.48	1.15	0.523	1.5	2.16	-0.442	3.02	0.0387	3.9
CCTGATAGGTCATGGTCAGCTAATCTACAGTATG	5.33	4.19	0.689	3.39	0.182	4.96	3.65	3.99	1.25	2.81	3.61	2.99	1.15	0.715	2.24	2.79	0.473	4.02	1.43	4.18
ACTAGCAGGCCAACTTTGGGTCACTCAAACAAAG	0.261	0.66	0.362	0.931	-0.445	1.53	0.543	0.901	-0.236	0.471	1.25	1.4	0.153	-0.0474	0.721	0.676	-0.281	1.52	-0.417	1.74
AGAATGAGGTTATACTTAGATCAGGGAAGAAAGT	1.79	1.76	0.275	1.58	0.388	2.68	1.83	1.44	0.605	1.17	2.72	2.03	1.21	1	1.21	1.02	0.666	1.38	1.18	1.3
CTCGAAAGGTAGTGCTCAGGTGAGTATACCAAAC	-0.118	-0.487	-0.334	-0.319	-0.503	-0.373	-0.362	-0.344	-0.375	-0.618	-0.0569	-0.0512	-0.21	-0.517	-0.0331	-0.295	-0.0771	0.238	0.44	-0.123
ATCGAAAGGTCGTGAGGTGATTATACAGAAAGGC	5.04	4.01	0.374	3.36	0.471	4.92	4.09	4.21	1.66	2.92	0.336	1.93	1.12	1.16	1.42	3.14	0.165	3.89	0.608	4.08
CCTCGGAGGACAGAAGGTCAGAGGTGTCCGCTTT	1.1	1.45	0.406	0.796	-0.636	2.06	0.463	1.58	-0.408	0.771	-0.101	0.357	-1.36	-1.55	0.853	1.4	0.183	2.11	0.0276	3.32
CCGACTGGGGCATAAGATTACCATAAGCCAGCCC	-0.495	-0.33	-0.319	-0.411	-1.33	0.114	1.12	0.921	-0.305	0.461	3.26	1.75	-0.988	-1.17	0.089	-0.666	-0.41	-0.621	-0.486	0.112
CCGACTGGGGCAAGGTTACCATCACGCACAGCCA	0.162	0.447	-0.106	0.674	-1.14	1.79	2.72	3.61	0.851	2.78	3.35	3.48	-0.952	-0.665	0.946	0.175	0.0478	0.822	-0.0498	1.5
ATCTCTAGGTAAAGTTCAGTAAAAGATCGATAGA	1.06	1.77	1.7	1.29	0.992	2.18	2.91	4.22	2.52	4.14	2.04	2.45	1.82	0.984	2.05	2.07	2.09	1.42	2.26	2.82
CCTACTGGGCCAAAGGTCATTGCTTCCAATGCTC	4.94	5.17	4.85	4.86	0.985	6.51	11.3	9.77	10.1	11.1	5.34	6.61	-0.293	0.248	2.84	5.39	1.64	5.98	0.417	4.49
ATCTCTAGGTAAAGATAGTTCAGTGACTGCAAAT	0.289	4.19	0.906	0.867	0.656	0.677	0.174	0.437	0.221	0.0894	2.25	1.52	1.25	0.496	0.972	1.06	0.522	0.54	1.52	0.693
AATACAGGGTCATCGTAGGCCAGATTACGCACAG	7.31	6.79	2.75	4.95	1.56	5.92	6.61	6.1	3.14	4.89	2.88	4.16	2.1	1.86	3.02	5.14	0.561	5.6	0.954	4.27
ATCGAAAGGTCGAAGGTGAGTATTCCCACCCGAA	4.33	3.66	0.077	2.78	0.842	4.58	4.28	5	1.99	4.39	0.38	2.13	0.944	0.361	2.58	2.89	-0.082	4.32	0.118	3.64
TAGACTAGGTCATGCGGGCCAGTATAGTGTCGGC	3.22	2.34	0.304	1.15	0.173	3.96	5.48	4.65	2.34	3.95	5.86	6.59	1.88	2.4	0.793	1.06	-0.131	1.67	-0.228	3.55
CCTACTGGGCCAAATAGGTCATTGATGCCGATAA	1.09	1.66	0.941	1.91	-0.592	3.18	2.07	2.92	0.838	2.18	4.31	4.63	0.236	-0.456	1.27	1.88	0.588	2.32	0.564	2.23
TCTATTAGTTGATTAGGGCAACCCAAACAGCGGA	0.851	0.543	0.334	0.826	0.771	1.09	0.509	1.97	3.86	2.89	1.83	1.56	1.32	1.89	0.811	0.65	0.299	0.776	1.44	0.917
CCTCGGAGGACAGAAGGTCATAGCTGTCCGCTTT	2.89	3.44	1.4	2.23	-0.526	3.17	0.58	1.68	-0.379	0.915	0.177	0.772	-1.55	-1.54	2.13	3.22	0.225	3.55	0.138	3.5
AGAACGAGGGCAATGGGTTGATAGCACGGGTGGC	0.877	0.764	-0.127	0.316	0.02	1.67	1.78	1.38	-0.00991	1.08	3.27	3.01	0.598	-0.394	1.19	1.48	4.66	0.466	0.403	2.4
